# Compound activity (PubChem)
# An excerpt weighted towards active compounds, which were near 2.2% of everything screened.
# Mito fusion act – qHTS Assay for Small Molecule Inhibitors of Mitochondrial Division or Activators of Mitochondrial Fusion; Potency, µM (series often up to 46.1 µM), without a hit: at the top dose growth rescue (activation), actives largely listed as activators; S. cerevisiae fusion-defective mutant growth rescue, CellTiterGlo 48 h; actives 0.23% (n = 320,000); note: % of control where 0% means no effect; nearly all actives have a fitted effect of over 45% in size
#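 Growth-rescue viability read-out: after 48 h at the non-permissive 37C in glycerol/ethanol YPEG, yeast mitochondrial fusion mutants are measured by CellTiterGlo luminescence; compounds (23 nl pinned per well) restoring growth score as division inhibitors or fusion activators.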
# FUS yeast rescue – qHTS for Suppressors of FUS Proteinopathy: Primary screen using FUS-linked yeast assay; S. cerevisiae FUS-expressing, growth rescue, OD600, 24 h; Potency, µM (highest dose often 76.6 µM), most hits filed as activators; actives 0.24% (n = 390,000); AID 1347120, 2019;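 note: plate controls were DMSO vehicle for no effect and reference control for full effect; nearly all actives have a fitted effect of over 55% in size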
#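 Toxicity suppression screen in FUS-yeast. Cells induced with 2% galactose, starting OD 0.005, treated 24hr at 30C with compounds at multiple final concentrations; growth by OD600.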
# TDP-43 yeast inh – qHTS of TDP-43 Inhibitors. TDP-43 expressing yeast growth rescue, BacTiter-Glo, 24 h. Potency, µM (series often up to 46.1 µM), for inactives: at the top dose growth rescue (activation), actives largely listed as activators. actives 1.8% (n = 410,000). AID 652104, 2013; note: % of control where 0% means no effect; nearly all actives have a fitted effect of over 50% in size
#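 In this qHTS, compounds that restore growth of yeast expressing TDP-43 appear as activators. Cells (OD600=0.02, galactose medium, raffinose-pregrown) are incubated with compound 24 hr at 30 deg C and growth is quantified by BacTiter-Glo.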
# aSyn yeast inh – qHTS of alpha-syn Inhibitors; Yeast expressing alpha-synuclein, growth rescue, BacTiter-Glo, 24 h; Potency, µM (top dose mostly 46.1 µM), for inactives: top-dose growth rescue (activation), usual class: activators; actives 0.14% (n = 370,000); AID 652106, 2013; note: % of control where 0% means no effect; nearly all actives have a fitted effect of over 65% in size
#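 Galactose-induced alpha-syn yeast (OD600=0.02, raffinose-pregrown) + pinned cpd, 24 hr, 30 deg C; growth by BacTiter-Glo luminescence. Growth restoration scores as activation.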
# Abeta rescue – qHTS for compounds that reverse cellular toxicity of Amyloid beta (A-beta) peptide in yeast: Primary Screen; Potency, µM (titrated, usually from 46.1 µM), actives largely listed as activators; yeast expressing A-beta42, growth rescue, OD600, 48 h; response scale: 0% DMSO, 100% iron-clioquinol control; actives 0.063% (n = 410,000); note: nearly all actives have a fitted effect of over 55% in size
#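 Yeast growth medium received pinned compounds, then yeast cells expressing toxic A-beta were added; plates incubated at 30 C for 48 hr. Growth read as absorbance at 600 nm, normalized to DMSO and equimolar FeCl3 plus clioquinol controls.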
# * marks the source's active call; other numbers are inactive results; i = inactive; ? = inconclusive; . = not tested or not shown; ! = not active in a repeat; [ ] = dose if it differs, or a comment. Calls come from the whole dose curve; as a rule, active = well fitted curve in the direction sought with a large enough effect; inconclusive = small, poorly fitted or top-dose-only effect, or another doubt; inactive = no such curve, though single readings can be large; an effect the other way counts as inactive or inconclusive. Potency is the fitted concentration of half-maximal effect.
SMILES,Mito fusion act,FUS yeast rescue,TDP-43 yeast inh,aSyn yeast inh,Abeta rescue
COC(=O)[C@]12C[C@H](CC(=O)NCc3cccc4ccccc34)C(=O)N(Cc3ccc(Cl)cc3Cl)C1=C[C@H](C(C)(C)C)O[C@@H]2C,.,i,.,.,.
Nc1nc(SCC(=O)N2N=C3/C(=C\c4ccco4)CCCC3C2c2ccco2)n[nH]1 (stereo not drawn),.,31.6µM*,-8.0%,9.5%,i
CCOC(=O)c1c(C)oc2ccc(N(C(=O)c3ccncc3)S(=O)(=O)c3ccc(F)cc3C)cc12,.,?,25.6%,.,i
CC(=O)c1cccc(NC(=O)C2Cc3c(-c4ccccc4Oc4ccccc4)ccnc3O2)c1 (stereo not drawn),.,?,?,7.0%,i
CC(C)NC(=S)N(C)C1(c2ccccc2Cl)CCCCC1=O (stereo not drawn),17.7%,i,?,15.7%,i
CC[C@H](CCCc1ccc(F)cc1)CN(Cc1ccc(OC)cc1)S(=O)(=O)c1ccc(C)cc1,.,i,.,.,.
Cn1c(COc2ccc(Cl)cc2)nnc1SCc1ncc(-c2ccccc2)o1,2.7%,?,22.4µM*,?,i
COc1ccccc1Nc1nc(C)c(C(=O)Nc2ccccc2)s1,4.7%,i,-9.7%[0.397 µM],-10.4%,?
COc1ccccc1N1CCN(CCN(C(=O)c2ccc(F)cc2)c2ccccn2)CC1,0.6%,i,17.6%,14.1µM*!,i
Cc1cccc(N2CCN(c3ncnc4c3nc3n4CCCCC3)CC2)c1C,.,i,22.4µM*,.,i
C=CCOc1c(Br)cc(CNc2ccc(NC(=O)C(C)C)c(OC)c2)cc1OCC,2.6%,14.1µM*,9.7%,9.7%,i
COc1ccc(-c2cnc(C)o2)cc1S(=O)(=O)Nc1c(C)cc(C)cc1C,.,i,25.1µM*,.,i
Cc1cc(N/N=C/c2ccc(O)cc2O)nc(-n2nc(C)cc2C)n1,-11.2%,i,4.6%,-2.9%,i
CC(=O)C(Sc1nc(-c2ccccc2Cl)nc2c1c(=O)n(C)c(=O)n2C)C(=O)N(C)C (stereo not drawn),.,i,18.0%[9.22 µM],.,i
CCN1CCCC1CN(Cc1cc2ccc(C)cc2[nH]c1=O)C(=S)Nc1ccccc1OC (stereo not drawn),1.5%,.,-0.1%,6.1%,i
Cn1cnc([N+](=O)[O-])c1NC(C)(C)C,-1.7%,i,1.7%,-3.5%,i
CCc1nn(CC(=O)N(C)Cc2ccccc2)c(=O)c2cc3sccc3n12,.,i,-19.9%,.,i
CC(=O)Nc1ccc2nc(SCc3ccccc3)sc2c1,.,i,17.8µM*,.,i
Fc1ccc(-c2nc3ccccc3c3nc4ccccc4n23)cc1,?,i,0.2%,-12.8%,i
C=CCOc1ccc2c(c1)C(=NO)c1cc(OCC=C)ccc1-2,8.1%,i,0.0%,-18.8%,i
Cc1nc(Sc2ccccc2)c(C#N)c(C)c1[N+](=O)[O-],-8.7%,i,7.08µM*,1.2%,?
CNCC(=O)Nc1ccc(OC(F)(F)F)cc1,-0.7%,i,27.6%,3.1%,i
CN(c1ccccc1)c1nc(-n2ccnc2)nc(-n2ccnc2)n1,-8.1%,i,?,27.9%,i
COc1ccc([C@H]2CC(=O)C=C(c3cccc(OC)c3OC)C2)cc1OC,12.6%,i,22.4µM*,-0.4%,?
COCCCNc1ccn2nc(-c3ccccc3)cc2n1,.,i,?,?,?
SMILES,Mito fusion act,FUS yeast rescue,TDP-43 yeast inh,aSyn yeast inh,Abeta rescue
Cc1ccc(-n2ccnc(NCc3ccccc3)c2=O)cc1C,.,i,31.6µM*,.,i
CC(=O)c1ccc(N2CCN(c3ncnc4c3cnn4-c3cc(Cl)ccc3C)CC2)cc1,.,i,4.5%,.,i
COC(=O)C(Cc1c[nH]c2ccccc12)NC(=O)COc1cccc(C)c1 (stereo not drawn),.,i,3.2%,.,i
OC(c1cccc(Cl)c1)c1nc(/C=C/c2ccccc2)cs1 (stereo not drawn),.,i,8.91µM*,-14.0%,i
CCC(=O)Nc1ccc(C)cc1-c1nc2ccccc2n(C(C)C(=O)Nc2ccccc2CC)c1=O (stereo not drawn),.,i,4.0%,.,i
CCOc1ccc(C(=O)NCCc2sc(-c3ccc(OC)c(OC)c3)nc2C)cc1,.,i,15.8µM*,-15.4%,i
COc1cc2c(cc1OC)/C(=C/c1ccc(Cl)cc1)C(=O)OC2,?,i,22.4µM*,12.6%,i
Clc1cccc(Cl)c1/C=C/c1ccn[nH]1,27.8%,i,22.4µM*,-4.1%,i
COc1cccc(CNc2nc3cc(-c4cscc4C)sc3c(=O)n2C)c1,.,?,20µM*,?,i
O=S(=O)(Nc1ccc(F)c(Cl)c1)c1ccc(Br)s1,.,i,?,.,i
C#CCOc1ccc(/C=C2/C(=O)ON=C2C)cc1Cl,4.7%,i,?,1.7%,i
COc1nc(NCc2cccnc2)nc(NC2CCCCC2)n1,12.6µM*,i,4.7%,27.0%,i
CC(C)OC(=O)NCCOC(=O)Nc1ccc(Cl)c(Cl)c1,-1.2%,i,11.2µM*,9.3%,i
Clc1ccc(-c2nnc(-c3cccnc3)o2)cc1,2.6%,i,12.6µM*,-3.6%,i
Nc1nc(Nc2ccccc2F)sc1C(=O)c1ccccc1,-15.0%,i,22.4µM*,-16.6%,?
Cc1c(CCCl)c(Cl)n2c(nc3ccccc32)c1C#N,.,.,7.08µM*,2.5%,i
COc1ccc2c(c1)C1=NN(/C(C)=C\C(C)=O)C(c3ccccc3)C1CC2 (stereo not drawn),13.0%,?,18.2%,-2.9%,i
CSc1nc(C)c(Oc2ccccc2)c(=O)n1C,5.5%,i,13.1%,-3.3%,i
COCCNC(=O)COC(=O)c1cccnc1SC,-4.4%,i,12.5%,3.0%,i
Cc1cc(C)c2nc(NNC(=O)c3ccc(S(=O)(=O)N4CCCC(C)C4)cc3)sc2c1 (stereo not drawn),-6.1%,i,?,26.6%,i
CN(C(=O)c1ccc2c(c1)C(=O)N(CCC1=CCCCC1)C2=O)C1CCCCC1,9.8%,i,22.4µM*,7.3%,i
CS(=O)(=O)NC1c2cccc3cccc(c23)C1N1CCOCC1 (stereo not drawn),-2.5%,i,-15.8%,-4.9%,i
CCCOc1ccc2c3c(c(=O)oc2c1OCCC)CCCC3,-0.6%,i,19.1%,-15.4%,i
CCCN(C(=O)COc1cc(=O)n(CC)c2ccccc12)c1ccc(C(C)C)cc1,.,?,22.4µM*,.,i
